# In ChEMBL document CHEMBL4513149, “CO-ADD screening of MMV (CH) - MMV compounds” (2021):
# Measured potencies and affinities stand elsewhere.
# Columns and labels:
# Staphylococcus aureus = settings: Concentration 20 uM; ASSAY_TEST Inhibition of Bacterial Growth; detection method Absorption (OD600); MEDIA CAMHB; plate type 384well; NBS; CORNING #3640; time 18 hr
# Escherichia coli = settings: Concentration 20 uM; ASSAY_TEST Inhibition of Bacterial Growth; detection method Absorption (OD600); MEDIA CAMHB; plate type 384well; NBS; CORNING #3640; time 18 hr
SMILES,Inhibition (Staphylococcus aureus),Inhibition (Escherichia coli)
COc1ccccc1C(C)NCC(=O)Nc1cc(C(F)(F)F)ccc1Cl (stereo not given),10.99%,8.42%
COc1cccc2c(C)nc(N=C(N)N)nc12.O=C(O)C(F)(F)F.O=C(O)C(F)(F)F,15.44%,7.95%
CC1=Nc2ccc(Cl)cc2C(O)(c2ccc(C)cc2)N1CCN1CCCCC1 (stereo not given),19.52%,11.5%
CN1CCC(c2cc(-c3ccncc3)c(-c3ccc(F)cc3)[nH]2)CC1,-0.65%,-2.15%
Nc1cccnc1Nc1ccc(Cl)cc1,2.93%,-1.63%
Cc1nnc(NCc2cccc(Cl)c2)c2ccccc12,21.63%,9.19%
CCCn1nnc(NC(=O)COc2ccc(C3CCCCC3)cc2)n1,2.73%,-2.31%
Cl.NCC(c1cccs1)S(=O)(=O)c1ccccc1 (stereo not given),11.05%,-0.69%
O=C1Nc2ccc(Br)cc2C12NCCc1c2[nH]c2ccccc12 (stereo not given),8.87%,4.53%
O=C(Nc1cnc2ccccc2c1)c1cccc(-n2cnnn2)c1,5.61%,-2.29%
COc1ccc(C2=NN(C3CCCCCC3)C(=O)[C@@H]3CC=CC[C@H]23)cc1OCCCCOc1ccc(-c2nnn[nH]2)cc1,53.58%,1.88%
CC(C)(C)C(=O)N(CCCCCCN1C[C@H](O)[C@@H](O)[C@H](O)[C@H]1CO)C1CCCCCC1,-1.36%,4.68%
O=C(CCC1CCCCC1)Nc1cccc(-c2nnc(-c3ccco3)o2)c1,8.68%,8.91%
O=C(Nc1nnc(S)s1)c1cc(Br)ccc1Cl,0.16%,4.27%
CCn1cnc2c(Nc3cc(F)cc(F)c3)nc(C#N)nc21,36.21%,12.2%
Cc1ncc(-c2ccnc(Nc3ccc(S(C)(=O)=O)cc3)n2)n1C(C)C [AZD-5438],28.03%,5.82%
CC(C)(C)c1ccc(N[C@@H]2CCCC[C@H]2NC(=O)c2ccco2)cc1,7.06%,10.16%
COc1ccc2nc(C)cc(OCC(=O)NCc3ccccc3)c2c1,12.19%,7.22%

SMILES,Inhibition (Staphylococcus aureus),Inhibition (Escherichia coli)
CCCCc1ccc(NC(=O)Nc2ccc(O[C@H]3CCCC[C@@H]3N(C)c3ccccc3)c(F)c2)cc1,12.12%,9.29%
COc1cccc(OCC(=O)c2ccc(Br)cc2)c1,-13.25%,-7.45%
Cc1ccccc1C(=O)N1N=C(Nc2ccccc2)SC1(C)C,8.67%,8.51%
CCc1nc2ccccc2n1CC(O)COc1cc(C)ccc1Cl (stereo not given),11.53%,4.16%
O=C(NC1CC1)c1ccc(CSCc2ccccc2Cl)o1,11.19%,-1.44%
Cc1cc(Cl)c(S(=O)(=O)N2CCCC2)cc1OCC(=O)NC1CCCCC1,7.56%,0.73%
N#CCN(CCCCN1CCN(c2ccc(F)cc2)CC1)C(=O)OCc1ccccc1,23.36%,7.95%
CNC(=O)CNc1nc(-c2ccccn2)nc2scc(-c3ccccc3)c12,11.27%,6.67%
FC(F)(F)c1nnc2ccc(Cl)nn12,14.72%,1.56%
O=C1N(Cc2cc3ccccc3s2)CC2CN(Cc3ccccc3)CCN12 (stereo not given),3.35%,-5.97%
CC(C)C(C(=O)Nc1ccc(S(=O)(=O)N(C)C)cc1)c1ccc(Cl)cc1 (stereo not given),3.5%,11.91%
CC(=O)O.CC(=O)O.Nc1ncnc2c1ncn2[C@@H]1O[C@H](COS(=O)(=O)NC(=O)c2ccccc2O)[C@@H](O)[C@H]1O,15.68%,5.07%
CC(C)n1nc(-c2cc3c(Cl)cccc3[nH]2)c2c(N)ncnc21,11.03%,4.95%
CC(Oc1ccccc1)C(=O)Nc1nc(-c2ccccn2)cs1 (stereo not given),40.18%,-10.82%
NCC(=O)N1CCn2c(nc(-c3ccccc3)c2Nc2ccc3c(c2)OCO3)C1,11.35%,-1.15%
Cl.c1ccc(Oc2ccc(-c3cc(N4CCNCC4)[nH]n3)cc2)cc1,14.57%,9.1%
COc1ccccc1OCCCCn1c(C2CC2)nc2ccccc21,12.87%,4.8%
